Assay outcomes from PubChem BioAssay.
Pf growth 96h = inhibits malaria parasite growth, 96 h; P. falciparum luciferase reporter growth, 96 h; Potency, µM (titrated, usually from 28.7 µM), without a hit: top-dose activity change, negative = inhibition, most hits filed as inhibitors; 320,000 tested, 6.9% active; AID 504834; further: potency means the concentration at half of the fitted maximal effect; on the % scale 0 is the no-effect control and ±100 the full control effect
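Parasite growth measured via integrated firefly luciferase reporter in P. falciparum. Infected erythrocytes at 2% hematocrit, 0.05% parasitemia final were treated 96 hours at 37 C under 5% CO2, and luminescence was read.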
NS1 inh = inhibitors of influenza NS1 protein function; Potency, µM (titrated, usually from 46.1 µM), for inactives: at the top dose activity, positive = more growth; AID 2326; 270,000 tested, 0.4% active; calls by dose curve; further: potency means the concentration at half of the fitted maximal effect; actives are rising curves; nearly all actives have a fitted effect of over 50% in size
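In this qHTS, NS1 from influenza A is expressed in budding yeast, where it slows growth. Cells are switched from glucose to 2% galactose medium (pH 6.0, -URA), treated with compound, and growth recovery is read at OD600.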
Sm TGR block = blocks Schistosoma mansoni thioredoxin glutathione reductase; 360,000 tested, 3% active; Q962Y6; Potency, µM (highest dose often 114 µM), inactives show top-dose activity change, negative = inhibition, most hits filed as inhibitors; purified TGR, DTNB reduction, TNB absorbance 405 nm; further: potency means the concentration at half of the fitted maximal effect; on the % scale 0 is the no-effect control and ±100 the full control effect; nearly all actives have a fitted effect of over 60% in size
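Kinetic colorimetric format: TGR-catalysed, NADPH-driven DTNB reduction monitored via TNB absorbance. Enzyme dispensed at 20 nM; compound exposure 15 min at room temperature before reaction start.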
Pf growth 48h = P. falciparum growth inhibition at 48 hours (one generation); AID 504832; Potency, µM (highest dose often 28.7 µM), without a hit: at the highest dose activity change, negative = inhibition, usual class: inhibitors; 310,000 tested, 5.9% active; P. falciparum luciferase growth in erythrocytes, 48 h; further: potency means the concentration at half of the fitted maximal effect; on the % scale 0 is the no-effect control and ±100 the full control effect
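Read-out is firefly luciferase luminescence from an integrated reporter in P. falciparum, so falling signal marks reduced parasite growth. Infected erythrocytes were at 2% hematocrit and 0.1% parasitemia (final) in Albumax-supplemented RPMI 1640.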
Shiga inhibitor = Shiga toxin inhibition. Vero cells, Shiga toxin protein synthesis inhibition reporter. inhibition, % at 38.7 µM. 290,000 tested, 9.2% active; in the data active means inhibition mostly above about 28%, no sharp cut-off; inactive means mostly below about 43%; further: 0% is about no effect
Cycloheximide cs = counter-screen for Shiga toxin inhibitors: cycloheximide protein synthesis inhibition | 300,000 tested, 12% active | max response, % | cell reporter, cycloheximide protein synthesis inhibition counterscreen; in the data active means max response mostly above about 13%, no sharp cut-off; inactive means mostly below about 14%; further: read at 38.3 µM for the half of the compounds with a filed dose; 0% is about no effect
Numbers without * were called inactive; i = inactive; ? = inconclusive; . = no result given; + = active, no number; ! = a repeat was not active; [ ] = another dose, or the depositor's remark. Rows were chosen to be rich in hits. Some 21% of all compounds tested hit in one or more screens of this group. Unless noted, the call rests on the fitted dose curve; in most records, active means well fitted curve in the direction sought with a large enough effect; inconclusive means small, poorly fitted or top-dose-only effect, or another doubt; inactive means no such curve, though single readings can be large; an effect the other way counts as inactive or inconclusive.

SMILES	Pf growth 96h	NS1 inh	Sm TGR block	Pf growth 48h	Shiga inhibitor	Cycloheximide cs
CCCN(C(=O)Cn1c(=O)oc2cc(Cl)ccc21)c1ccc(C(C)C)cc1	.	.	7%	.	.	.
CC(=O)Oc1ccc(C(=C2CCCCC2)c2ccc(OC(C)=O)cc2)cc1	-34%	.	.	-7%	-5	-4
COc1ccc(C(=O)Oc2c(CN3CCOCC3)cc(Cl)c3cccnc23)cc1OC	.	-36%	.	.	.	.
Cc1nc2oc3ccc(F)cc3c(=O)c2cc1C(=O)O	26%	0%	13%	49%	30	27*
COc1ccc(/C=N/NC(=O)c2[nH]c3ccc(C)cc3c2-c2ccccc2)c(C(=O)O)c1OC	11%	16%	0%	12%	2	0
CCOC(=O)c1[nH]c(C)c(CCC(=O)NCc2ccc(OCC)cc2)c1C	.	.	2%	.	.	.
CCc1ccc(NC(=O)c2ccc(OC)c([N+](=O)[O-])c2)cc1	?	11%	-8%	24%	90*	37*
CC(C)c1nc(CNC(=O)CC2C(=O)NCCN2Cc2ccc(F)cc2Cl)cs1 (stereo unspecified)	-25%	17%	?	?	-4	-2
CC(=O)Nc1ccc(OCc2ccc(S(=O)(=O)Cc3ccccc3)cc2)cc1	?	2%	.	13%	3	-3
CN1CCc2c(sc3nc(SCC(=O)NCc4ccco4)n(-c4ccccc4)c(=O)c23)C1	0.93µM*	15%	-23%	9.3µM*	48*	39*
COc1cccc(C2C3=C(N=c4s/c(=C\c5ccccc5O)c(=O)n42)c2ccccc2CC3)c1OC (stereo unspecified)	2.9µM*	.	3%	1.9µM*	20	-2
Cc1c(Cc2ccccc2)c(=O)oc2cc(OC(C)C(=O)NCC3CCC(C(=O)O)CC3)c(Cl)cc12 (stereo unspecified)	10µM*	16%	-1%	-15%	-7	-1
O=C(O)c1ccc(-c2c3nc(c(-c4ccc(C(=O)O)cc4)c4ccc([n-]4)c(-c4ccc(C(=O)O)cc4)c4nc(c(-c5ccc(C(=O)O)cc5)c5ccc2[n-]5)C=C4)C=C3)cc1.[Mn+3]	.	.	.	.	-11	-4
COc1cc(C(=O)NCCC(C)C)ccc1OCc1ccc(Cl)cc1Cl	4.7µM*	0%	2%	10µM*	-5	-3
CCCN(CCC)CCCNC(=O)c1cc2c(=O)n(C)c3ccccc3c2n1C	?	-11%	?	.	10	-1
CCC1CCCCN1C(=O)NC(=O)c1ccccc1 (stereo unspecified)	?	3%	2%	-6%	-1	-2
COc1cc(/C=C/c2nnc3c4ccccc4ncn23)cc(OC)c1OC	?	0%	-4%	9.3µM*	14	14*
COc1ccc2nc(Nc3ccccc3OC)sc2c1	i	.	6%	430%	90*	32*
COc1ccccc1N1CCN(C(=S)Nc2ccc(F)cc2)CC1	?	2%	-4%	2%	45*	34*
Cc1ccc(O)c(NC2=C(Cl)C(=O)N(Cc3ccccc3)C2=O)c1	?	9%	.	12µM*	-2	-2
CCN1CCN(CCC(=O)Nc2ccc(C)cc2)CC1	?	15%	0%	18%	-11	1
O=c1c(-c2ccccc2)c[nH]n1-c1cccc([N+](=O)[O-])c1	?	-4%	9%	?	77*	22*
CCOC(=O)Cc1c(C)[nH]n(-c2ccccc2)c1=O	3%	4%	-5%	?	5	4
O=C1c2ccccc2C(=O)N1CCOc1ccccc1Cl	-46%	-16%	4%	1%	-18	-3
O=c1c(C(c2ccccc2)c2c(O)nc3n(c2=O)CCS3)c(O)nc2n1CCS2	-16%	15%	1.8µM*	-4%	-4	-3
SMILES	Pf growth 96h	NS1 inh	Sm TGR block	Pf growth 48h	Shiga inhibitor	Cycloheximide cs
C/C(=N\OCc1nc2ccccc2c(=O)n1/N=C/c1cc([N+](=O)[O-])ccc1O)c1ccccc1	?	-6%	35µM*	?	46*	18*
CCOC(=O)c1ccc(N2C(=O)CC(N3CCC(C(N)=O)(N4CCCCC4)CC3)C2=O)cc1 (stereo unspecified)	?	-30%	28µM*	-9%	-1	-2
O=C(Nc1ccccn1)c1ccc([N+](=O)[O-])cc1Cl	71%	7%	1%	41%	35	16*
NCc1ccc(S(N)(=O)=O)cc1	3.6µM*!	5%	?	?	22	-1
CCCCC(=O)NC(=S)Nc1ccc(NC(=O)C(C)C)c(OC)c1	187%	-2%	?	-10%	-16	7
CCOC(=O)N1CCN(C(=O)CCSc2ccc(C)cc2)CC1	.	0%	1%	7%	+	8.6*
CCOC(=O)c1ccc(NC(=S)N2CCN(CCO)CC2)cc1	15%	1%	-1%	-3%	-4	6
Cc1ccc(NC(=O)Nc2ccc3c(c2)nc(C)n3C)cc1	?	6%	11%	23%	54*	33*
Cc1ccc(NC(=O)c2sc3nc4c(c(-c5ccco5)c3c2N)CCC4)cc1	2.3µM*	?	4%	?	18	6
CCCC(=O)Nc1cc(C(=O)O)ccc1Sc1ccccc1	-14%	.	0%	-4%	46	-2
Clc1ccc2oc(-c3ccccc3)cc(=NCCCN3CCOCC3)c2c1	?	.	-28%	4.7µM*	93*	25*
Cc1cccc(-n2nnc(C(=O)N3CCc4ccccc4C3)c2N)c1	23%	-54%	4%	47%	55*	29*
Cc1ccc(CC(=O)NCCS(=O)c2ccc(C)cc2)cc1 (stereo unspecified)	-168%[1.15 µM]	10%	8%	28%	-3	10
CCCCNc1c(NC(C)=O)c(=O)oc2ccccc12	38%	3%	-15%	25%	-17	-3
COc1ccc(/C(C)=N/NC(=O)CNC(=O)C2COc3ccccc3O2)c(OC)c1 (stereo unspecified)	0%	-1%	11%	?	17	-1
O=C(c1cccc(Cl)c1)N(Cc1ccco1)C1CCS(=O)(=O)C1 (stereo unspecified)	35%	-11%	0%	9%	5	-4
O=C(N/N=C(\CC(=O)c1cccs1)C(F)(F)F)c1ccncc1	?	5%	-1%	0.23µM*	10	-1
Cc1cccc(COCC(CC(C)C)N2CCN(C(=O)c3ccc(C(F)(F)F)cc3)CCC2=O)c1 (stereo unspecified)	?	-6%	-1%	10µM*	-15	-2
COc1ccc(Cn2nnnc2CN(Cc2cc3cc(C)ccc3[nH]c2=O)C2CCCC2)cc1	-16%	-40%	35µM*	?	-9	-2
COc1ccc(CNC(=O)CNC(=O)N2CC(=O)Nc3ccccc32)cc1	?	3%	3%	32%	18	-1
